# Measured values as given in PubChem BioAssay AID1159580 (chemical genetic matrix, 2015).
# Where “and” joins values, the source holds several entries; their conditions need not be identical. Equal values may be shown once. Screen size: about 5,500 compounds; about 2,000 (36%) were called active. Inconclusive results (about 18%) are left out. No stated cut-off is given here; in the data, active means normalized growth mostly below about 0.91 (no sharp cut-off); inconclusive means no clear call, values can overlap the other calls; inactive means mostly above about 0.92. This is one part of the list. The source holds several records for some structures; these can differ, active in one and inactive in another.
# Assay: chemical genetic growth profiling, strain panel (AID 1159580);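 further: tested at 20 µM; growth read once vehicle control cultures reached saturation at 30 °C; 1 = growth at the plate median or of vehicle wells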
# Settings: S. cerevisiae deletion strains, growth OD
structure (smiles),measurement,setting,value
Fc1ccc(C(c2ccc(F)cc2)N2CCN(C/C=C/c3ccccc3)CC2)cc1,normalized growth,"locus YAL013W, strain DEP1, stronger effect = lower value",0.996 (inactive) and 0.961 (inactive)
same,normalized growth,"locus YAL021C, strain ccr4, stronger effect = lower value",0.625 (active)
same,normalized growth,"locus YAL026C, strain drs2, stronger effect = lower value",0.0836 (active)
same,normalized growth,"locus YAL030W, strain snc1, stronger effect = lower value",0.293 (active)
same,normalized growth,"locus YAL040C, strain CLN3, stronger effect = lower value",1.02 (inactive)
same,normalized growth,"locus YBL061C, strain skt5, stronger effect = lower value",0.214 (active)
same,normalized growth,"locus YBR009C, strain hhf1, stronger effect = lower value",0.263 (active)
same,normalized growth,"locus YBR021W, strain FUR4, stronger effect = lower value",0.978 (inactive)
same,normalized growth,"locus YBR023C, strain chs3, stronger effect = lower value",0.22 (active)
same,normalized growth,"locus YBR171W, strain sec66, stronger effect = lower value",0.662 (active)
same,normalized growth,"locus YBR229C, strain ROT2, stronger effect = lower value",0.989 (inactive)
same,normalized growth,"locus YBR231C, strain swc5, stronger effect = lower value",0.147 (active)
same,normalized growth,"locus YBR279W, strain paf1, stronger effect = lower value",0.488 (active)
same,normalized growth,"locus YCL011C, strain gbp2, stronger effect = lower value",0.221 (active)
same,normalized growth,"locus YCL016C, strain dcc1, stronger effect = lower value",0.234 (active)
same,normalized growth,"locus YCL029C, strain bik1, stronger effect = lower value",0.945 (inactive)
same,normalized growth,"locus YCL061C, strain MRC1 (second series), stronger effect = lower value",0.96 (inactive)
same,normalized growth,"locus YCL069W, strain vba3, stronger effect = lower value",0.18 (active)
same,normalized growth,"locus YCR088W, strain abp1, stronger effect = lower value",0.374 (active)
same,normalized growth,"locus YDL005C, strain med2, stronger effect = lower value",0.263 (active)
same,normalized growth,"locus YDL035C, strain GPR1, stronger effect = lower value",0.976 (inactive)
same,normalized growth,"locus YDL040C, strain nat1, stronger effect = lower value",0.666 (active)
same,normalized growth,"locus YDL074C, strain BRE1, stronger effect = lower value",0.904 (inactive)
same,normalized growth,"locus YDL101C, strain DUN1, stronger effect = lower value",0.973 (inactive)
same,normalized growth,"locus YDL134C, strain PPH21, stronger effect = lower value",0.993 (inactive)
same,normalized growth,"locus YDL185W, strain tfp1, stronger effect = lower value",0.966 (inactive)
same,normalized growth,"locus YDL192W, strain arf1, stronger effect = lower value",0.973 (inactive)
same,normalized growth,"locus YDR001C, strain nth1, stronger effect = lower value",0.442 (active)
same,normalized growth,"locus YDR069C, strain doa4, stronger effect = lower value",0.479 (active)
same,normalized growth,"locus YDR101C, strain arx1, stronger effect = lower value",0.967 (inactive)
same,normalized growth,"locus YDR137W, strain rgp1, stronger effect = lower value",1.01 (inactive)
same,normalized growth,"locus YDR150W, strain NUM1, stronger effect = lower value",0.985 (inactive) and 0.925 (active)
same,normalized growth,"locus YDR159W, strain sac3, stronger effect = lower value",0.15 (active)
same,normalized growth,"locus YDR162C, strain NBP2, stronger effect = lower value",0.966 (inactive)
same,normalized growth,"locus YDR195W, strain ref2",1.05 (inactive)
same,normalized growth,"locus YDR297W, strain sur2, stronger effect = lower value",0.322 (active)
same,normalized growth,"locus YDR318W, strain mcm21, stronger effect = lower value",0.951 (inactive)
same,normalized growth,"locus YDR334W, strain swr1, stronger effect = lower value",0.208 (active)
same,normalized growth,"locus YDR335W, strain msn5, stronger effect = lower value",0.368 (active)
same,normalized growth,"locus YDR363W, strain ESC2, stronger effect = lower value",0.922 (inactive)
same,normalized growth,"locus YDR388W, stronger effect = lower value",0.88 (active)
same,normalized growth,"locus YDR392W, strain spt3, stronger effect = lower value",0.104 (active)
same,normalized growth,"locus YDR502C, strain sam2, stronger effect = lower value",0.988 (inactive)
same,normalized growth,"locus YEL003W, strain gim4, stronger effect = lower value",0.326 (active)
same,normalized growth,"locus YEL037C, strain rad23, stronger effect = lower value",0.215 (active)
same,normalized growth,"locus YEL061C, strain CIN8 (second series), stronger effect = lower value",0.229 (active)
same,normalized growth,"locus YEL061C, strain CIN8, stronger effect = lower value",0.991 (inactive)
same,normalized growth,"locus YER015W, strain faa2, stronger effect = lower value",0.346 (active)
same,normalized growth,"locus YER016W, strain bim1, stronger effect = lower value",0.715 (active)
same,normalized growth,"locus YER110C, stronger effect = lower value",0.974 (inactive)
same,normalized growth,"locus YER111C, strain swi4, stronger effect = lower value",0.663 (active)
same,normalized growth,"locus YER155C, strain BEM2 (second series), stronger effect = lower value",0.736 (active)
same,normalized growth,"locus YER155C, strain BEM2, stronger effect = lower value",1.01 (inactive)
same,normalized growth,"locus YER167W, strain BCK2, stronger effect = lower value",1.01 (inactive)
same,normalized growth,"locus YFR010W, strain ubp6, stronger effect = lower value",0.297 (active)
same,normalized growth,"locus YGL078C, strain dbp3, stronger effect = lower value",0.994 (inactive)
same,normalized growth,"locus YGL086W, strain mad1, stronger effect = lower value",0.999 (inactive)
same,normalized growth,"locus YGL167C, strain pmr1, stronger effect = lower value",1.01 (inactive)
same,normalized growth,"locus YGL173C, strain kem1, stronger effect = lower value",0.794 (active)
same,normalized growth,"locus YGL227W, strain vid30, stronger effect = lower value",0.243 (active)
same,normalized growth,"locus YGL240W, strain doc1, stronger effect = lower value",0.819 (active)
same,normalized growth,"locus YGL248W, strain PDE1, stronger effect = lower value",0.99 (inactive)
same,normalized growth,"locus YGL253W, strain hxk2, stronger effect = lower value",0.0972 (active)
same,normalized growth,"locus YGR078C, strain PAC10, stronger effect = lower value",0.976 (inactive)
same,normalized growth,"locus YGR135W, strain pre9, stronger effect = lower value",0.942 (inactive)
same,normalized growth,"locus YGR229C, strain SMI1, stronger effect = lower value",0.919 (inactive) and 0.24 (active)
same,normalized growth,"locus YGR252W, strain gcn5, stronger effect = lower value",1.07 (inactive)
same,normalized growth,"locus YHR013C, strain ard1, stronger effect = lower value",0.149 (active)
same,normalized growth,"locus YHR027C, strain rpn1, stronger effect = lower value",0.556 (active)
same,normalized growth,"locus YHR030C, strain SLT2, stronger effect = lower value",0.994 (inactive) and 0.988 (inactive)
same,normalized growth,"locus YHR079C, strain IRE1 (second series), stronger effect = lower value",0.972 (inactive)
same,normalized growth,"locus YHR079C, strain IRE1, stronger effect = lower value",0.991 (inactive)
same,normalized growth,"locus YHR094C, strain hxt1, stronger effect = lower value",0.977 (inactive)
same,normalized growth,"locus YHR129C, strain ARP1, stronger effect = lower value",0.992 (inactive)
same,normalized growth,"locus YHR142W, strain chs7, stronger effect = lower value",0.127 (active)
same,normalized growth,"locus YHR200W, strain rpn10, stronger effect = lower value",0.973 (inactive)
same,normalized growth,"locus YIL066C, strain RNR3, stronger effect = lower value",0.965 (inactive)
same,normalized growth,"locus YIL073C, strain SPO22, stronger effect = lower value",1.52 [resistant] (active)
same,normalized growth,"locus YIL125W, strain kgd1, stronger effect = lower value",0.986 (inactive)
same,normalized growth,"locus YIR030C, strain dcg1, stronger effect = lower value",0.98 (inactive)
same,normalized growth,"locus YJL092W, strain hpr5, stronger effect = lower value",0.282 (active)
same,normalized growth,"locus YJL095W, strain BCK1 (second series), stronger effect = lower value",0.0776 (active)
same,normalized growth,"locus YJL095W, strain BCK1, stronger effect = lower value",0.918 (inactive) and 0.981 (inactive)
same,normalized growth,"locus YJL115W, strain asf1, stronger effect = lower value",0.435 (active)
same,normalized growth,"locus YJL129C, strain trk1, stronger effect = lower value",0.215 (active)
same,normalized growth,"locus YJL134W, strain LCB3, stronger effect = lower value",0.983 (inactive)
same,normalized growth,"locus YJL154C, strain vps35, stronger effect = lower value",0.686 (active)
same,normalized growth,"locus YJL164C, strain tpk1, stronger effect = lower value",0.176 (active)
same,normalized growth,"locus YJL166W, strain qcr8, stronger effect = lower value",0.19 (active)
same,normalized growth,"locus YJL168C, strain set2, stronger effect = lower value",0.977 (inactive)
same,normalized growth,"locus YJL187C, strain SWE1 (second series), stronger effect = lower value",0.946 (inactive)
same,normalized growth,"locus YJL187C, strain SWE1, stronger effect = lower value",0.231 (active)
same,normalized growth,"locus YJR043C, strain POL32, stronger effect = lower value",0.983 (inactive)
same,normalized growth,"locus YJR066W, strain TOR1, stronger effect = lower value",0.928 (inactive)
